# Laboratory results taken from PubChem BioAssay (Tox21).
# Unmarked numbers belong to inactive results. Records with an inconclusive call do not appear. Entries that show only a call come without a potency. Calls of active or inactive are those of the source. Unless noted, the call rests on the fitted dose curve; in most records, active means well fitted curve in the direction sought with a large enough effect in the repeat runs; inconclusive means weak or mixed curves; inactive means no such curve, though single readings can be large; an effect the other way counts as inactive or inconclusive.
# Key:
# [1] = qHTS assay to identify small molecule antagonists of the estrogen receptor alpha (ER-alpha) signaling pathway using the BG1 cell line in the presence of 0.1 nM 17-beta-estradiol - cell viability counter screen (AID 1259241); further: nearly all actives have a fitted effect of over 40% in size
# Procedure, shortened: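 Estradiol-stimulated (0.1 nM) VM7Luc4E2 cells exposed to compounds 22 hr; viability measured by fluorescence of cleaved CellTiter-Fluor substrate after 30 min.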
# [2] = qHTS assay to identify small molecule antagonists of the androgen receptor (AR) signaling pathway using the MDA cell line in the presence of 0.5 nM R1881 - cell viability counter screen (AID 1259242); further: nearly all actives have a fitted effect of over 45% in size; further: potency means the concentration at half of the fitted maximal effect
# Procedure, shortened: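 Live-cell protease activity was measured by CellTiter-Fluor fluorescence after 30 min. Before that, MDA-kb2 MMTV-luciferase cells had 16 hr at 37C without CO2, exposed to test compounds and 0.5 nM R1881 final.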
# [3] = biological target: Estrogen receptor (Homo sapiens) (UniProt P03372); assay: qHTS assay to identify small molecule antagonists of the estrogen receptor alpha (ER-alpha) signaling pathway using the BG1 cell line in the presence of 0.1 nM 17-beta-estradiol (AID 1259244); further: nearly all actives have a fitted effect of over 50% in size; further: potency means the concentration at half of the fitted maximal effect
# Estrogen receptor (Homo sapiens), sequence (P03372 whole entry, looked up): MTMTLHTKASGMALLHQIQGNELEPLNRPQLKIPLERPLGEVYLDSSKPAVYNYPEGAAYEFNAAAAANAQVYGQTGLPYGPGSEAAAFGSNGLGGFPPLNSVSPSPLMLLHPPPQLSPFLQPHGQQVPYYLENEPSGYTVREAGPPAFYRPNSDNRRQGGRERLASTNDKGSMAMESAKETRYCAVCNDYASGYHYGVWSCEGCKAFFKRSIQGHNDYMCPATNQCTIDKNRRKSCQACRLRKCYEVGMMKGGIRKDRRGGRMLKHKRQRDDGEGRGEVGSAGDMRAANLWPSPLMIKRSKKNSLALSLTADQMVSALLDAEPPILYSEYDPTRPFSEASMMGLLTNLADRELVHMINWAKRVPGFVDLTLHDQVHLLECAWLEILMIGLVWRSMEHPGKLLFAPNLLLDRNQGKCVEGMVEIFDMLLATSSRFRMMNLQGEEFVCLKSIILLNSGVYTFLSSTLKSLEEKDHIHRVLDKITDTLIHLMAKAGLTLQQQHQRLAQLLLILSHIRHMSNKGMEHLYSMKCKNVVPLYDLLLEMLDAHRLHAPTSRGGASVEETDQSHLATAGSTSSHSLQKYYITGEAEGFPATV
# Procedure, shortened: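 Luciferase luminescence (ONE-Glo, 30 min at room temperature) was read after 22 hr at 37C exposure to compounds plus 17beta-estradiol at 0.1 nM final. Cells were VM7Luc4E2 with endogenous ER-alpha and an ERE-driven luciferase, pre-cultured 5 days in hormone-depleted medium.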
# [4] = qHTS assay to identify small molecule HDAC inhibitors (AID 1259364); further: nearly all actives have a fitted effect of over 45% in size; further: potency means the concentration at half of the fitted maximal effect
# Procedure, shortened: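 Luminescence read after 30 min room-temperature HDAC-Glo incubation measures cellular class I/II HDAC activity. Compounds were applied for 2 hr at 37 C to HCT-116 wild-type cells seeded the day before.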
# [5] = qHTS assay to identify small molecule agonists of the sonic hedgehog signaling (Shh) pathway - cell viability counter screen (AID 1259366); further: nearly all actives have a fitted effect of over 50% in size
# Procedure, shortened: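 Same-well cytotoxicity read. Gli1-Luc reporter 3T3 cells; compounds 24hr, 37C/5% CO2; CellTiter-Fluor fluorescence.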
# [6] = qHTS assay to identify small molecule antagonists of the sonic hedgehog signaling (Shh) pathway - cell viability counter screen (AID 1259367); further: nearly all actives have a fitted effect of over 55% in size
# Procedure, shortened: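 CellTiter-Fluor signal in conditioned medium-stimulated 3T3 Gli1-Luc cells, 23 hr compound exposure, 37C.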
# [7] = qHTS assay to identify small molecule agonists of the sonic hedgehog signaling (Shh) pathway (AID 1259368; calls by dose curve;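 further: NIH/3T3-derived 3T3Gli1-Luc cells carrying a stable Gli1-driven firefly luciferase reporter; series mostly up to about 92 µM; nearly all actives have a fitted effect of over 15% in size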)
# Procedure, shortened: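 Luminescence was read after 30 min at room temperature with luciferase reagent. Before that, 3T3Gli1-Luc cells (NIH/3T3 clone, stable Gli1-Luc reporter; 2,000/well) were exposed to compounds for 24 hr at 37C, 5% CO2, compounds being added 4 hr post-plating.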
# [8] = qHTS assay to identify small molecule HDAC inhibitors - cell viability counter screen (AID 1259365); further: series mostly up to about 92 µM; nearly all actives have a fitted effect of over 50% in size
# Procedure, shortened: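 After overnight seeding at 1,500 cells per well, wild-type HCT-116 cultures took up compounds in DMSO for 2hr at 37 C. Viable cell content came from luminescence with CellTiter-Glo.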
# [9] = qHTS assay to identify small molecule phospholipidosis (PLD) inducers (AID 1259344; active means well fitted curve in the direction sought with a large enough effect; an effect the other way counts as inactive or inconclusive)
# Procedure, shortened: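 Accumulated phospholipid, stained red by LipidTOX during 24 h compound treatment of HepG2 cells at 37 C, is quantified from images as pit number and intensity, normalised per cell using Hoechst-stained nuclei.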
SMILES,Potency [1],Potency [2],Potency [3],Potency [4],Potency [5],Potency [6],Potency [7],Potency [8],outcome [9]
CC(C)CCCCCCOC(=O)CCCCC(=O)OCCCCCCC(C)C,inactive,inactive,inactive,inactive,inactive,inactive,,,
NC(=O)N(O)[C@@H]1COc2cc(OCc3ccccc3)ccc21,inactive,inactive,43.3 µM (active),1.72 µM (active),inactive,,inactive,,
O=C1NCCN1,inactive,inactive,inactive,inactive,inactive,inactive,inactive,inactive,
COC(=O)CC(=O)C(C)(C)C,inactive,inactive,inactive,inactive,,inactive,inactive,inactive,
C/C=C/C=C/CCCCCCCO,inactive,inactive,inactive,inactive,,,inactive,,
O=Cc1c(Cl)cccc1Cl,inactive,inactive,inactive,inactive,,inactive,inactive,inactive,
COC(=O)Nc1nc2ccc(C(=O)c3cccs3)cc2[nH]1,inactive,inactive,,11.9 µM (active),inactive,,,inactive,inactive
CC1CC(=O)NN=C1c1ccc(NCC(C)(C)NCC(O)COc2cc(Cl)ccc2C#N)cc1 (stereo not given),inactive,inactive,inactive,inactive,,inactive,inactive,inactive,
CCCCC(CC)C(=O)OCCOCCOCCOCCOC(=O)C(CC)CCCC (stereo not given),inactive,inactive,inactive,inactive,inactive,inactive,inactive,inactive,
Cc1ccc(S(=O)(=O)NC2CCCCC2)cc1,inactive,inactive,inactive,inactive,inactive,inactive,inactive,inactive,
C[Si](NC1CCCCC1)(NC1CCCCC1)NC1CCCCC1,inactive,inactive,inactive,inactive,inactive,inactive,inactive,inactive,
CC(C)C(=O)O,inactive,inactive,inactive,inactive,,inactive,inactive,inactive,
CC1=CC(=O)CC(C)(C)C1(O)/C=C/C(C)=C\C(=O)O (stereo not given),inactive,inactive,,inactive,inactive,inactive,,inactive,
COCCOC,inactive,inactive,,inactive,inactive,inactive,inactive,inactive,
Cc1ccccc1N1C(=O)c2cc(S(N)(=O)=O)c(Cl)cc2NC1C (stereo not given),inactive,inactive,,inactive,inactive,inactive,inactive,inactive,inactive
Nc1ccc(C(=O)OCCCOC(=O)c2ccc(N)cc2)cc1,inactive,inactive,,inactive,inactive,inactive,,inactive,
Cc1ccc(/C=N/n2c(-c3ccccc3)csc2=S)cc1,inactive,inactive,,inactive,inactive,inactive,inactive,,inactive
CC(=O)Oc1ccc2c(c1)CC[C@@H]1[C@@H]2CC[C@]2(C)[C@@H](O)CC[C@@H]12,inactive,inactive,,inactive,inactive,inactive,inactive,inactive,inactive
C[C@]12CCC(=O)C=C1C=C[C@@H]1[C@@H]2CC[C@@]2(C)[C@H]1CC[C@@]21CCC(=O)O1,inactive,inactive,,inactive,inactive,inactive,,inactive,
CN(C(=O)C(Cl)Cl)c1ccc(OC(=O)c2ccco2)cc1,inactive,inactive,,inactive,inactive,inactive,inactive,,inactive
C=C(C)C(=O)OCCOC(=O)CC(C)=O,inactive,inactive,,inactive,inactive,inactive,inactive,inactive,
CC(C)(C)C(=O)O,inactive,inactive,,inactive,inactive,inactive,inactive,inactive,
CC(=N\O)/C(C)=N/O,inactive,inactive,,inactive,inactive,inactive,inactive,inactive,
CCCCCCOC(=O)C(C)C,inactive,inactive,,inactive,inactive,inactive,inactive,inactive,
CCCCCCOC(=O)CCCCCCCC(=O)OCCCCCC,inactive,inactive,,inactive,inactive,inactive,inactive,inactive,
O=C(O)c1snc(Cl)c1Cl,inactive,inactive,,inactive,inactive,inactive,inactive,inactive,
CN1CCN(CCCN2c3ccccc3Sc3ccc(S(=O)(=O)N(C)C)cc32)CC1,inactive,inactive,,inactive,,,inactive,inactive,inactive
CC1(C)C(=O)N(Br)C(=O)N1Cl,inactive,inactive,,inactive,inactive,inactive,inactive,inactive,
CC[C@@H]([C@H](C)O)n1ncn(-c2ccc(N3CCN(c4ccc(OC[C@@H]5CO[C@@](Cn6cncn6)(c6ccc(F)cc6F)C5)cc4)CC3)cc2)c1=O,inactive,26.6 µM (active),,inactive,,inactive,inactive,inactive,inactive
